A selection: hits, their analogues and other compounds. The true share with any hit is near 4.6%.
UCHL1 inh = inhibitors of human UCHL1 deubiquitinase; purified UCHL1, Ub-rhodamine cleavage fluorescence; inhibition, % at 20 µM; 47,000 tested, 0.2% active; AID 1645859
USP8 block = inhibitors of human USP8 deubiquitinase | P40818 | purified USP8, Ub-rhodamine cleavage fluorescence, 30 min | 47,000 tested, 4.2% active | inhibition, % at 20 µM
USP7 block = blocks human USP7 ubiquitin-rhodamine cleavage. Q93009. purified USP7, Ub-rhodamine cleavage fluorescence. inhibition, % at 20 µM. 47,000 tested, 0.3% active. AID 1645854
USP10 inh = inhibitors of human USP10 deubiquitinase | purified USP10, Ub-rhodamine fluorescence, 60 min | inhibition, % at 20 µM | 47,000 tested, 1.1% active
Target sequence (Q14694 whole entry, looked up): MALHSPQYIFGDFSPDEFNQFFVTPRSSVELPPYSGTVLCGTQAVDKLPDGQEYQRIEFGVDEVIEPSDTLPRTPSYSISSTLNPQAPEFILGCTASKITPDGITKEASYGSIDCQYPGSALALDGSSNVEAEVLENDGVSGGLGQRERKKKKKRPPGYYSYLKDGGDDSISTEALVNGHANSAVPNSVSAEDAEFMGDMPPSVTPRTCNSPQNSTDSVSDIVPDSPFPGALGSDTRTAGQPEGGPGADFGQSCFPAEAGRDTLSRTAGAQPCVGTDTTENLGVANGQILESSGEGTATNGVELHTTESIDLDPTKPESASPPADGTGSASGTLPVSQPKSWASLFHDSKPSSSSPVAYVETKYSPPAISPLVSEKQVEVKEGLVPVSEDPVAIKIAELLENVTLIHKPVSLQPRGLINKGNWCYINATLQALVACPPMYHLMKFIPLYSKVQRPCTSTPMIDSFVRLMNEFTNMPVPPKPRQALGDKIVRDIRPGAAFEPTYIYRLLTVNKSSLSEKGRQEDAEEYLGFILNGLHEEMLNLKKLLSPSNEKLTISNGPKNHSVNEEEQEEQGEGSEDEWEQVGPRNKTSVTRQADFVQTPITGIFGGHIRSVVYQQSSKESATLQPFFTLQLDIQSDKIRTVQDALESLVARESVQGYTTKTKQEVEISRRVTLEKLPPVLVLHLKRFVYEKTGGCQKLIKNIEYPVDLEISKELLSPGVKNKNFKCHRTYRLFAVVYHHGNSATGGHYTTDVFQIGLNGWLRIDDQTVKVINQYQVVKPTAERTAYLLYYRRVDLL
Of the large screens only hits and unclear results are named; the others gave an inactive call. No stated cut-off is given here; in the data, active means inhibition above about 30%; inactive means the rest.

COc1ccccc1CNC(=O)COc1ccccc1-c1nnc(-c2ccccc2)o1	none (no result: USP7 block)
O=c1[nH]c(Cc2ccc([N+](=O)[O-])cc2)nc2scc(-c3ccccc3)c12	none
Cn1ccc(-c2nc3ccccc3[nH]2)n1	USP8 block 30
C=Cc1ccc(CN2C(=O)[C@@H]3CCCN3c3ncccc32)cc1	none
CN1[C@@H](CCC(=O)N2CCCC2)CNC(=O)[C@@H]2[C@H]1CCN2Cc1ccccc1	none
CC(C)(C)C(=O)C1C2C(=O)N(Cc3ccccc3)C(=O)C2C2c3ccccc3C=CN12 (configuration not stated)	USP8 block 81
O=c1ccnc(Nc2cccc3ccccc23)[nH]1	USP8 block 48.7
Cc1ccc(CNc2nc3nc(CN4CCOCC4)cc(=O)n3[nH]2)cc1	none
Cc1ccc(CN2CCC(N3CCN(C(=O)c4cc(Cl)ccc4C)CC3=O)CC2)o1	none
O=C(COc1ncnc2cc([N+](=O)[O-])ccc12)NCc1ccc2c(c1)OCO2	USP8 block 65.6
Cc1nc2ccc(C(=O)N3CCCC3c3nc(C)c4c(n3)N(CC(C)C)C(=O)C4)cc2s1 (configuration not stated)	USP8 block 89
Cc1ccccc1NC(=O)c1c(O)c2cnn(Cc3ccccc3)c2[nH]c1=O	USP8 block 83
CC(=O)Nc1cccc(NC(=O)CSc2ccc(-c3ccc4c(c3)OCO4)nn2)c1	USP8 block 33.2
c1csc(-c2nc(Nc3ccc4c(c3)CCC4)c3ccccc3n2)c1	USP8 block 57
COc1ccc2c(=O)c3c(oc2c1)C(=O)N(CCN1CCOCC1)C3c1cccc(F)c1 (configuration not stated)	none
CC(C)CCn1c(N)c(-c2nc3ccccc3[nH]2)c2nc3ccccc3nc21	none
O=C(CSc1ccc(-c2cccc([N+](=O)[O-])c2)nn1)Nc1cccc(F)c1	USP8 block 70.0, USP10 inh 46.2
COc1ccc(C(=O)N2CCC3(CC2)OC(C(=O)Nc2ccncc2)Cn2ccnc23)cc1 (configuration not stated)	none
COc1cc(NC(=O)Cn2nc(-c3ccc(F)cc3)ccc2=O)ccc1-n1cnnn1	USP8 block 38.7, USP10 inh 50.6
Cc1ccc2c(c1)c(=O)cc(C(F)(F)F)n2C[C@H]1CCCN1C(=O)c1ccccc1	none
O=C(NCc1cccnc1-c1ccccc1)C1CCC1	none
COc1cccc(CNC(=O)CCc2nnc3c(=O)n(-c4cccc(F)c4)ccn23)c1	none
Cc1cccc(NC(=O)COC(=O)c2sc3cc(F)ccc3c2Cl)c1	none
COc1cc(C(=O)N(Cc2cccc3ccccc23)c2ccccn2)cc(OC)c1OC	none
O=C(COc1ncnc2sc3c(c12)CCCC3)Nc1ccc2c(c1)OCO2	USP10 inh 31
Cn1c(=O)c(N2CCN(C(=O)c3cccc(Cl)c3)CC2)nc2ccncc21	none
CN(C)c1ccc(NC(=O)c2ccc(Cn3cc([N+](=O)[O-])cn3)cc2)cc1	USP8 block 46
Cc1ccc(NC(=O)Cn2c(=O)n(CC(=O)NCCc3ccccc3)c(=O)c3sccc32)cc1C	USP8 block 50, USP10 inh 40
Cc1cc(C)cc(NC(=O)CCCN2C(=O)c3cccnc3Sc3ccccc32)c1	none
O=C(Nc1nc2ccc(F)cc2s1)c1cc(Cl)sc1Cl	USP8 block 70.1
COC(=O)c1ccc(Nc2cc(C)nc3cc(C(F)(F)F)ccc23)cc1	USP8 block 35
CCOC(=O)c1cc2c(ccn2-c2ccc(F)cc2)n1Cc1cccc2ccccc12	none
O=C(Nc1c(C(=O)N2CCN(c3ccccc3)CC2)[nH]c2ccccc12)c1ccc(Cl)cc1	none
COc1ccc2[nH]cc(S(=O)(=O)c3ccc(C)c(F)c3)c(=O)c2c1	none
Cc1ccc(C2=Nc3ccccc3N(CC(=O)Nc3cccc(C)c3C)C(=O)C2)cc1C	USP8 block 43.1
Cc1cc(O)c(C)c(O)c1C=O	none
COc1ccc(C)cc1NC(=O)COc1ccc2c(c1)OCO2	USP8 block 37
Cc1noc(-c2cc(=O)n(CC(=O)NC3CCCC3)c3ccccc23)n1	USP8 block 35
Cc1cc2c(=O)n3c(nc2s1)CCN(C(=O)c1cscn1)CC3	none
CC(C)=CCC/C(C)=C/COc1ccc(/C=C2\C(=O)N(O)[C@@H](C)C(=O)N2O)cc1	USP10 inh 38
COc1ccccc1N1CCN(C(=O)c2nnn(-c3ccc(Br)cc3)n2)CC1	none
COc1ccccc1NC(=O)c1nc(-c2cn(-c3cccc(F)c3)nn2)no1	USP8 block 96, USP10 inh 42
CN1C(=O)C(C)(C)COc2ccc(NS(=O)(=O)c3cc(F)ccc3F)cc21	USP8 block 44
CC1(C)OC(=O)[C@@]2(C)N[C@]1(C)C[C@@H]2C(=O)Nc1cccc2cccnc12	USP8 block 41
COc1ccc(-c2cn3ccc4cc(OC)c(OC)cc4c3c2-c2ccc(OC)c(OC)c2)cc1	USP8 block 31
Cc1cc(C(F)(F)F)n2nc(C3CCN(C(=O)c4cnn(C)c4C)C3)cc2n1 (configuration not stated)	USP8 block 92
Cc1ccc(NC(=O)CC2Nc3ccccc3NC2=O)cc1[N+](=O)[O-] (configuration not stated)	USP8 block 65.8
Cc1ccc(CSc2nc3ccccc3c(=O)[nH]2)cc1	none
O=C(COC(=O)C1(c2ccccc2F)CCCC1)Nc1ccc2c(c1)OCO2	USP8 block 44
O=C(COc1ccc(N2CC(C(=O)NCc3ccc4c(c3)OCO4)CC2=O)cc1)Nc1ccc(F)cc1 (configuration not stated)	USP8 block 53, USP10 inh 49
COc1cccc(CNC(=O)CSc2nc(-c3ccco3)nc3cc(=O)[nH]n23)c1	none
O=C(c1cc(Cl)ccc1Cl)N1CCN(c2ccc3nnc(-c4ccco4)n3n2)CC1	USP8 block 49.1
Cc1cc(N(C)C)nc(C2COCCN2C(=O)Cc2c(C)n[nH]c2C)n1 (configuration not stated)	none
CNc1nc(C2CCN(C(=O)C3(c4cccc(C)c4)CCOCC3)C2)nc2c1CCN(C)C2 (configuration not stated)	USP8 block 37
COCCCn1c(C(=O)NCc2ccc(F)cc2)cc2c(=O)n3ccccc3nc21	none
CNC(=O)N1C[C@H]2C[C@H]3[C@](C1)(CN(Cc1ccncc1)S3(=O)=O)O2	none
O=C(c1nc(-c2cn(-c3cccc(F)c3)nn2)no1)N1CCOCC1	none
CC1=CN2C(=N)/C(=C/c3cn(Cc4ccc(Cl)cc4)c4ccccc34)C(=O)N=C2S1	none
Cc1ccc(CN2CC[C@@H]3[C@H]2C(=O)NC[C@H](CCC(=O)NCc2cccnc2)N3C)cc1	none
COc1ccc(CN2CC[C@@H]3[C@H]2C(=O)NC[C@H](CCC(=O)NCc2cccnc2)N3C)cc1	USP8 block 63
O=C1CC(c2ccc(F)cc2)c2c(n[nH]c2-c2ccccc2)O1 (configuration not stated)	none
CCCc1nc2ccccc2n1CC(=O)N1CCc2ccccc21	none
Cc1ccc(OCC(=O)Nc2sc3c(c2C#N)CCC(C)C3)c(-n2cnnc2)c1 (configuration not stated)	none
